# Laboratory results published in ChEMBL document CHEMBL3433997, “St. Jude Leishmania screening dataset” (2016).
# Assays:
# Assay type in all cases: functional
# [1] = biological target: Solute carrier family 2, facilitated glucose transporter member 1 (Homo sapiens) (UniProt P11166); experiment: ST_JUDE_LEISH: Cytotoxicity at 2uM final concentration against transgenic Leishmania Mexicana promastigotes LmGLUT1 that are glucose transport deficient and complemented with the human glucose transporter GLUT1. Activity is measured by DNA content using SYBR green in vitro
# Solute carrier family 2, facilitated glucose transporter member 1 (Homo sapiens), sequence (P11166 whole entry): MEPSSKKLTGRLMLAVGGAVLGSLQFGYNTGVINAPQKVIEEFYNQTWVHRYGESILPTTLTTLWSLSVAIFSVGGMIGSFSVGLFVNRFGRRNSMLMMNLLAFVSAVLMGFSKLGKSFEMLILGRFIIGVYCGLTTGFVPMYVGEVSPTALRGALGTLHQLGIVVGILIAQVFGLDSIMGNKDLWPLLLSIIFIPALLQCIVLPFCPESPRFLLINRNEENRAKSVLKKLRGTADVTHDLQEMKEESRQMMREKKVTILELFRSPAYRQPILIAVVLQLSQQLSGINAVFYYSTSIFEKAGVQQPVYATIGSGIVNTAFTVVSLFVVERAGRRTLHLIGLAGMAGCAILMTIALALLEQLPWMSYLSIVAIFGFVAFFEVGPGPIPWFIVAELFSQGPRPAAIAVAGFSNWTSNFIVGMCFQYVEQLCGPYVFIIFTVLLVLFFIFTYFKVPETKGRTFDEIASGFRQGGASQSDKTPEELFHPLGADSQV
# [2] = biological target: Hexose transporter 1 (Plasmodium falciparum) (UniProt O97467); experiment: ST_JUDE_LEISH: Cytotoxicity at 2uM final concentration against transgenic Leishmania Mexicana promastigotes LmPfHT that are glucose transport deficient and complemented with the Plasmodium falciparum hexose transporter. Activity is measured by DNA content using SYBR green in vitro
# [3] = biological target: Glucose transporter (Leishmania mexicana) (UniProt O61059); experiment: ST_JUDE_LEISH: Cytotoxicity at 2uM final concentration against transgenic Leishmania Mexicana promastigotes LmGT2 that are glucose transport deficient and complemented with the L. Mexicana glucose transporter 2. Activity is measured by DNA content using SYBR green in vitro
SMILES,inhibition [1] [%],inhibition [2] [%],inhibition [3] [%]
COc1ccc(NC(=O)NC2CCN(CCCCCNC(=O)/C=C/c3ccc(Cl)c(Cl)c3)CC2)cc1,-1.04,-0.81,-2.52
O=c1ccc(-c2nc3cc(Cl)c(Cl)cc3n2Cc2ccc(Cl)cc2Cl)c[nH]1,-0.54,-0.54,-0.93
O=S(=O)(NC1=NCCC1)c1cccc(Nc2nc(C(F)(F)F)nc3ccccc23)c1,-1.06,-1.27,-3.08
CC(=O)Nc1ncc(C(=O)Nc2cccc(-c3cccc(-c4nc5cc(C(F)(F)F)ccc5[nH]4)c3)c2)s1,-1.12,0.35,0.3
CN(C)S(=O)(=O)c1ccc(N2C(=O)C3C(C2=O)C2(c4ccccc4)C(=O)C3(c3ccccc3)C(c3ccccc3)=C2c2ccccc2)cc1 (stereo unspecified),-0.75,-2.18,-2.57
Cc1ccc2[nH]cc(/C=C/C(=O)NC3CCC(CCN4CCc5ccc(C#N)cc5CC4)CC3)c2c1 (stereo unspecified),0.83,4.1,-2.82
COc1ccc(-c2cccc(NC(=O)c3ccccc3)c2)cc1CN1CCCN(C)CC1,-2.02,-2.26,2.04
COC(=O)[C@@H](NC(=O)[C@H](Cc1ccc(OC)c(OC)c1)Nc1ccc(C#N)c2ccccc12)c1ccc(O)cc1,10.1,16.6,6.41
CC1CCCN1Cc1ccc(-c2ccc3c(=O)cc(CCc4cccc(F)c4F)n(CC(=O)N(C)Cc4ccc(-c5ccc(C(F)(F)F)cc5)cc4)c3n2)cc1 (stereo unspecified),-0.63,-4.81,10.4
CS(=O)(=O)Cc1ccc(Nc2nccc(N3CCCc4cc(NC(=O)Nc5cccc(C(F)(F)F)c5)ccc43)n2)cc1,9.54,15.9,2.08
COc1ccc(NC(=O)[C@H](CC(C)C)Nc2cc(C)nc(Nc3ccccc3)n2)cc1,19.2,15.8,14.9
Cc1noc(C)c1-c1ccc2c(Nc3ccc(C#N)cc3)c(C(N)=O)cnc2c1,4.95,4.62,5
CCc1ccc(NC(=O)c2ccc(CN3CCCN(Cc4ccc(C)s4)CC3)cc2)cc1,3.79,5.06,2.95
CN1CCC(N(Cc2ccc(-c3ccc(C(F)(F)F)cc3)cc2)C(=O)Cn2cc(Cc3cnn(C)c3)c(=O)nc2SCc2cccc(F)c2F)CC1,2.43,2.37,2.81
C=CC(=O)Nc1ccc(Cl)cc1C(O)c1ccccc1 (stereo unspecified),2.6,2.07,2.36
Cc1cccc(C=NN=c2cc(C)[nH]c3ccc(F)cc23)n1,6.63,6.71,4.02
CNC(=O)C1Cc2c([nH]c3cc(Br)ccc23)C2(CCN(CCc3ccccc3)CC2)N1 (stereo unspecified),2.01,0.63,1.83
